Screening data as filed in PubChem.
GRP78 ERSR act = qHTS for Inducers of the Endoplasmic Reticulum Stress Response (ERSR) in Human Glioma: qHTS. 420,000 tested, 0.02% active. U87-MG GRP78 promoter luciferase reporter, 16 h. Potency, µM, for the others: top-dose activation, actives largely listed as activators; further: potency means the concentration at half of the fitted maximal effect; series mostly up to about 76 µM; % of control where 0% means no effect; nearly all actives have a fitted effect of over 35% in size
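ERSR induction read as luciferase luminescence (Bright-Glo, 10 min at room temperature) in stably transfected human U87-MG glioma cells exposed to compounds for 16 h, using GRP78 as sensor.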
Integrin act MD = qHTS for Activators of Integrin-Mediated Alleviation for Muscular Dystrophy; alpha7betagal myoblasts, beta-gal FDG fluorescence, 48 h; Potency, µM (top dose mostly 38.3 µM), for the others: top-dose activation, most hits filed as activators; 350,000 tested, 0.064% active;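 further: potency means the concentration at half of the fitted maximal effect; 100% = response of the positive control SU9516; nearly all actives have a fitted effect of over 60% in size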
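Alpha7betagal+/- myoblasts (passage 13) were plated 16-24 hr, then exposed to compounds (1:260 dilution of DMSO stock) for 48 hours at 37C. After MPER lysis, β-galactosidase reporter activity was read as FDG fluorescence (ex 480/em 540) after 30 minutes.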
CBFb RUNX1 block = qHTS Assay for Compounds Blocking the Interaction Between CBF-beta and RUNX1 for the Treatment of Acute Myeloid Leukemia; 230,000 tested, under 10 active; Potency, µM (highest dose often 59.8 µM), for the others: at the highest dose activity, negative = inhibition, actives largely listed as inhibitors; AlphaScreen CBFb-His/RUNX1-biotin binding, biochemical; further: % of control where 0% means no effect
Target sequence (Q01196 whole entry, looked up): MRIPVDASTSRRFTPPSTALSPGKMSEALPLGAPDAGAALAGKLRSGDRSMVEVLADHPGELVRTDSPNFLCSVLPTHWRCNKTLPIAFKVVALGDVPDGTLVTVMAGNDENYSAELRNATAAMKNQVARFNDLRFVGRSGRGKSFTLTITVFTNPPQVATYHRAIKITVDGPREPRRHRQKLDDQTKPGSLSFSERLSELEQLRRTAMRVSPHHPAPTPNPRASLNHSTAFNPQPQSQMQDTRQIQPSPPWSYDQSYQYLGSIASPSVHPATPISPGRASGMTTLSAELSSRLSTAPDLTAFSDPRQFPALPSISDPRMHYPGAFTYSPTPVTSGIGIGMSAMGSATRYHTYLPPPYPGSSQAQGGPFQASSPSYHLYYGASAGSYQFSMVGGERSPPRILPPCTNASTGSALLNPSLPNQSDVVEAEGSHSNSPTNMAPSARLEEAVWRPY
Target sequence (Q13951 whole entry, looked up): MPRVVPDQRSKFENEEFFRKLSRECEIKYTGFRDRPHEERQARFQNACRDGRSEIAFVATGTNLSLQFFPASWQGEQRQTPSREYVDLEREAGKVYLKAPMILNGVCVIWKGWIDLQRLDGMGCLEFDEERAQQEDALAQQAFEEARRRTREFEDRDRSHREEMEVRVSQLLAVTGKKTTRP
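CBFb-His/RUNX1-biotin, 30 nM each, preincubated 20 min RT; compound 15 min RT; Ni + streptavidin beads 50 ng each, 90 min RT; AlphaScreen read.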
ClpP mod = qHTS Assay for Activators of ClpP. ATP-dependent Clp protease proteolytic subunit (Bacillus subtilis (strain 168)), P80244. purified B. subtilis ClpP, FRET peptide cleavage, 20 min. Potency, µM (titrated, usually from 57.5 µM), for inactives: at the top dose activity change, negative = active. 340,000 tested, 1.9% active; active means well fitted falling curve with a large enough effect; inconclusive means small, poorly fitted or top-dose-only effect; inactive means no such curve, though single readings can be large or run the other way; further: potency means the concentration at half of the fitted maximal effect; the source files actives as falling curves though it sought activators and does not explain the sign; nearly all actives have a fitted effect of over 65% in size
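Buffer: 100 mM Tris/HCl pH8, 100 mM KCl, 0.05% low protease BSA, 2.5% glycerol, 0.01% Tween-20. ClpP 10 microg/mL final; 20 min RT; delta FRET normalized to ADEP and DMSO controls.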
Apoferritin bind = qHTS Assay for Identification of Novel General Anesthetics | Ferritin light chain (Equus caballus), P02791 | apoferritin/1-aminoanthracene competitive binding, fluorescence | Potency, µM (highest dose often 77.5 µM), for the others: top-dose activity change, negative = displacement, usual class: inhibitors | 350,000 tested, 0.074% active | AID 485281, 2010; further: potency means the concentration at half of the fitted maximal effect; on the % scale 0 is the no-effect control and ±100 the full control effect; nearly all actives have a fitted effect of over 20% in size
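10 uM apoferritin + 50% sat. 1-AMA, PBS; cpd 10 min RT; Ex380/Em535 endpoint; normalized to free probe vs complex; 4-param Hill fit; propofol titration as pos. ctrl.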
N370S GC = qHTS Assay for Inhibitors and Activators of N370S glucocerebrosidase as a Potential Chaperone Treatment of Gaucher Disease; Potency, µM (doses to about 59.4 µM), for inactives: at the highest dose activity change, negative = inhibition, hits mostly inhibitors; AID 2101, 2009; N370S GC spleen homogenate, 4MU-glucoside fluorescence; 330,000 tested, 0.092% active;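 further: potency means the concentration at half of the fitted maximal effect; 0% = full enzyme activity and -100% = no enzyme basal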
Starred values were filed as active, the others as inactive; ? = inconclusive; . = no result shown; [ ] = remark or other dose. The full list was thinned out, with hits kept by preference. Unless noted, the call rests on the fitted dose curve; in most records, active means well fitted curve in the direction sought with a large enough effect; inconclusive means small, poorly fitted or top-dose-only effect, or another doubt; inactive means no such curve, though single readings can be large; an effect the other way counts as inactive or inconclusive.

SMILES	GRP78 ERSR act	Integrin act MD	CBFb RUNX1 block	ClpP mod	Apoferritin bind	N370S GC
Cc1ccc(OCC(=O)N(Cc2ccccc2)C(C)C)c([N+](=O)[O-])n1	-4.7%	-0.8%	-7.7%	3.16µM*	-9.8%	6.0%
COc1ccc(C2=C(C)C(=O)N(Cc3ccc(C(=O)NCc4ccc(C)cc4)cc3)S2(=O)=O)cc1	.	.	.	-15.5%	-10.6%	.
Cc1ccc(-c2ccc(CCC(=O)O)o2)cc1	-3.6%	-11.1%	-2.2%	15.8µM*	-5.5%	-0.9%
COc1ccc(N2C(=O)c3ccccc3NC2c2ccc(OC)c(Cn3nnc4ccccc43)c2)cc1 (stereo not drawn)	-1.0%	-35.5%	-17.5%	31.6µM*	74.5%	?
CCC1(C2CCN(Cc3cccc4ccccc34)CC2)NC(=O)N(Cc2ccc3c(c2)OCO3)C1=O (stereo not drawn)	-3.8%	.	.	.	.	.
Cc1cc(=O)[nH]c2ccc(O)cc12	-1.2%	.	.	4.1%	.	.
COc1cccc(CN(C)c2nc(-c3cccs3)nc3ccccc23)c1	-2.5%	-31.6%	?	.	-16.4%	1.58µM*
O=C(Nc1ccc2nc(SCC(=O)N3CCCc4ccccc43)sc2c1)c1cccc(Cl)c1	-4.9%	.	.	14.1µM*	79.9%	.
O=Cc1ccc(O)cc1O	-2.1%	13.9%	.	-1.3%	-9.5%	-0.1%
COc1ccc(-c2cc(N3CCCC3)n3ncnc3n2)cc1	-1.4%	-26.0%	5.7%	-20.5%	-10.3%	-5.0%
COc1ccc(C(C(=O)NC2CCCCC2)N(C(=O)c2snc(C(N)=O)c2N)c2ccc(OC)cc2OC)cc1 (stereo not drawn)	-5.9%	0.0%	.	.	-12.8%	6.0%
COc1ccc(-c2nnc(N(C)C(=O)c3ccno3)s2)cc1	-0.7%	-3.6%	1.5%	22.4µM*	-12.7%	6.6%
COc1ccc(NC(=O)c2c(NC(=O)CNCc3ccco3)sc3c2CCC3)cc1	-4.8%	-5.2%	5.8%	-29.4%	-18.1%	17.4%
O=C(O)CCn1cc(/C=C2/NC(=S)N(c3ccccc3)C2=O)c(-c2ccccc2)n1	-2.7%	20µM*	13.6%	12.6µM*	-2.1%	1.8%
CCOC(=O)C1CCCN(c2nc3c(S(=O)(=O)c4ccc(Br)cc4)nnn3c3ccsc23)C1 (stereo not drawn)	1.2%	.	.	11.2µM*	5.9%	.
CC1CCN(S(=O)(=O)c2ccc(S(=O)(=O)N3CCCC3)cc2)CC1	-1.2%	8.91µM*	.	-0.2%	-1.7%	1.0%
CCCCc1c(CCC)c(=N)c2ccccc2n1C	-4.0%	-62.7%	0.4%	15.8µM*	-19.1%	2.9%
CN(C)c1ccc(/C=C/c2ccnc3c(Cl)ccc(Cl)c23)cc1	0.9%	.	.	-3.4%	.	.
Cc1nc(C#N)nc(Oc2ccccc2)c1Cl	.	.	.	0.4%	.	.
C[N+](C)(C)c1ccc(/C=C/c2ccnc3ccccc23)cc1	-6.9%	.	.	?	.	.
Cc1ccc(OCCC(=O)NCCc2ccc(S(N)(=O)=O)cc2)cc1	-1.2%	2.1%	3.7%	12.6µM*	0.9%	0.1%
CCN(CC)/[N+]([O-])=N/Oc1ccc([N+](=O)[O-])cc1[N+](=O)[O-]	-1.5%	.	.	.	.	.
CCC1CN(CCNC(=O)c2ccccc2-n2cccn2)Cc2cc(OC)ccc2O1 (stereo not drawn)	-4.1%	.	.	.	.	.
Cc1ccc(C(=O)CSc2nccn2-c2ccccc2)cc1	1.7%	-19.9%	-16.7%	28.2µM*	?	-17.1%
COc1cc(OC)c(NC(=O)N2CCOCC2)cc1Cl	0.3%	-14.8%	.	28.2µM*	-2.2%	-1.5%
SMILES	GRP78 ERSR act	Integrin act MD	CBFb RUNX1 block	ClpP mod	Apoferritin bind	N370S GC
O=C(NCC1CCCO1)c1cc(-c2ccccc2)nc2ccc(Br)cc12 (stereo not drawn)	2.0%	17.3%	.	-17.4%	-12.9%	-2.5%
Cc1cc(C)n(C(=O)c2ccc(NC(=O)C3COc4ccccc4O3)cc2)n1 (stereo not drawn)	3.7%	9.5%	1.0%	35.5µM*	?	11.7%
COC(=O)c1cccc(C(=O)N2CCc3c(cnc(C)c3CNC(=O)/C=C/c3cccs3)C2)c1	-2.0%	.	.	.	.	.
COc1cc(/C=C/CN2CCOc3ccc(C(O)c4cccnc4)cc3C2)ccc1O (stereo not drawn)	-2.1%	.	.	.	.	.
COc1ccc(Nc2nc(-c3ccccc3)nc3ccccc23)cc1	5.4%	22.5%	.	-9.7%	33.9%	?
Cc1ccnc2cc(Cl)c(Cl)cc12	-2.1%	.	.	-1.3%	.	.
COc1cc2c(cc1OC)-c1cc(NC3CCCCCC3)nc(=O)n1CC2	-1.4%	-7.2%	3.0%	25.1µM*	-14.6%	-4.9%
FC(F)(F)c1ccccc1-c1nccc(NCc2cccs2)n1	-3.1%	.	.	.	.	3.16µM*
O=C(O)c1ccc2cccc(Cl)c2c1O	-4.8%	20.5%	-2.3%	17.8µM*	-7.2%	-3.7%
CCc1nc(NCCN)c(C#N)c2c1CSC(C)(C)C2	-1.8%	-31.8%	-4.4%	22.4µM*	-11.8%	-2.7%
COc1ccc(-n2c(C)c([N+](=O)[O-])c3ccc(O)c(CN(C)C)c32)cc1	-4.8%	-10.1%	-2.1%	22.4µM*	-14.4%	7.8%
CC(NC(=O)c1ccccc1F)c1nnc(SCC(=O)N2CCN(c3ccccc3)CC2)n1C (stereo not drawn)	-6.2%	1.2%	3.7%	25.1µM*	-5.7%	1.9%
COc1ccc(F)c(CN2CCC3(CCC(CNC(=O)c4cc(C)nn4C)O3)CC2)c1 (stereo not drawn)	0.3%	.	.	.	.	.
COC(=O)C1CCCCN1Cc1ccc2c(c1)CN(C1CCSCC1)CCO2 (stereo not drawn)	-4.4%	.	.	.	.	.
Brc1c(CSc2nncn2-c2ccccc2)nc2ncccn12	-2.7%	-3.7%	0.9%	10µM*	47.2%	?
COc1ccc(N2CCN(S(=O)(=O)CCNC(=O)COc3ccccc3)CC2)cc1	-4.0%	7.7%	.	17.8µM*	.	-2.1%
N#CC1=C(O)C(c2ccccc2)n2c1nc(=O)c1ccccc12 (stereo not drawn)	2.3%	4.9%	-0.9%	17.8µM*	-3.3%	-6.1%
